The source of these data is PubChem BioAssay (NCATS).

Records with an inconclusive call do not appear. Calls of active or inactive are those of the source. Unless noted, no rule for the calls is given here.

The nature of assay [1]: qHTS profiling of the MIPE4 collection as inhibitors of Plasmodium falciparum (3D7) proliferation (AID 743344).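 Also: scaled between DMSO vehicle wells and 0.29 µM artemisinin as full inhibition.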 As to conditions: P. falciparum 3D7 in erythrocytes, SYBR Green DNA fluorescence, 72 h; at 28.5 µM unless noted. Put shortly:
(§1)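 Erythrocytes infected with P. falciparum (0.3% parasitemia, 2.5% hematocrit) incubated with compounds 72 h at 37 C, 5% CO2. Lysis with saponin/Triton buffer containing SYBR Green I, overnight at room temperature in the dark; DNA fluorescence (485/535 nm) normalised to 0.29 uM artemisinin and DMSO.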
In general terms: Quantitative high-throughput screening tests each substance at several concentrations.

The nature of assay [2]: qHTS profiling of the MIPE4 collection as inhibitors of Plasmodium falciparum (DD2) proliferation (Rep 2) (AID 743346). The conditions noted are these: P. falciparum Dd2 in erythrocytes, SYBR Green DNA, 72 h; at 28.5 µM unless noted. Put shortly: as §1
The nature of assay [3]: qHTS profiling of the MIPE4 collection as inhibitors of Plasmodium falciparum (HB3) proliferation (AID 743347).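 Also: plate controls were DMSO vehicle wells for no effect and artemisinin wells for full effect.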 The conditions noted are these: P. falciparum HB3 in erythrocytes, SYBR Green DNA, 72 h; at 28.5 µM unless noted. Put shortly:
as §1

A short description of assay [4]: qHTS profiling for inhibitors of Plasmodium falciparum (3D7) proliferation (AID 743322).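 Also: infected erythrocytes exposed to compound for 72 h before lysis; 100% = DMSO vehicle wells and 0% = 0.29 µM artemisinin.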 As to conditions: P. falciparum 3D7 proliferation; at 28.7 µM (top of the series). Put shortly: as §1
A short description of assay [5]: qHTS profiling of the MIPE4 collection as inhibitors of Plasmodium falciparum (DD2) proliferation (AID 743345). As to conditions: P. falciparum Dd2 in erythrocytes, SYBR Green DNA, 72 h; at 28.5 µM unless noted. Put shortly: as §1
The nature of assay [6]: qHTS Assay for Identifying Gametocytocidal Compounds (AID 743244; active = well fitted curve in the direction sought with a large enough effect;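 also: % is scaled to controls: 0 for no effect and ±100 for the full control effect; actives lower the fluorescent signal which means gametocytes are killed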). The conditions noted are these: P. falciparum 3D7 stage III-V gametocytes, alamarBlue, 72 h; max response: stronger effect = lower value. The procedure, abridged:
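A resazurin-based viability read-out was applied to mature P. falciparum gametocytes: 72 h compound treatment, then 24 h dye incubation, with falling fluorescence signalling gametocytocidal effect.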

Regarding `CCN(C)C(=O)Oc1cccc([C@H](C)N(C)C)c1`, the parasite growth, % of DMSO control in assay [1] was 92%. The compound further yielded a parasite growth, % of control (lower = inhibition) in assay [2] of 69.6%. The same compound showed a growth, % of control in assay [3] of 82.1%.
As for `CS(=O)c1ccc(-c2nc(-c3ccc(F)cc3)c(-c3ccncc3)[nH]2)cc1` (configuration not stated), in assay [4], the remaining parasite growth % (stronger effect = lower value) stood at 64.7%. Also, the parasite growth, % of control (lower = inhibition) in assay [2] was 30.3% [at 57.5 µM].
Compound `Cc1ccnc2c1NC(=O)c1cccnc1N2C1CC1` displayed a parasite growth, % of DMSO control in assay [1] of 358%. In addition, the parasite growth remaining, % of DMSO control (lower = more inhibition) in assay [5] amounted to 112%. Moreover, the parasite growth, % of control (lower = inhibition) in assay [2] stood at 83.7%. This compound also displayed a growth, % of control in assay [3] of 600%.
`CCOC(=O)c1ncn2c1CN(C)C(=O)c1cc(F)ccc1-2`: in assay [1], the parasite growth, % of DMSO control was 69.1%. The parasite growth remaining, % of DMSO control (lower = more inhibition) in assay [5] was determined as 84.4%. In assay [2], this compound came in with a parasite growth, % of control (lower = inhibition) of 74.8%. In assay [3], the growth, % of control was 94.6%.
Consider `CN1CCN(C(=O)O[C@H]2c3nccnc3C(=O)N2c2ccc(Cl)cn2)CC1`, for which, in assay [6], the max response is -4.73% (inactive). In assay [1], this compound gave a parasite growth, % of DMSO control of 95.4%. Also, the parasite growth remaining, % of DMSO control (lower = more inhibition) in assay [5] is 98.2%. The compound further registered a parasite growth, % of control (lower = inhibition) in assay [2] of 86.8%. Also, in assay [3], the growth, % of control is 97.2%.
In assay [1], `Cc1cc2c(s1)Nc1ccccc1N=C2N1CCN(C)CC1` had a parasite growth, % of DMSO control of 97.1%. Further, the parasite growth remaining, % of DMSO control (lower = more inhibition) in assay [5] worked out at 94.5%. This compound displayed a parasite growth, % of control (lower = inhibition) in assay [2] of 49.7%. This compound had a growth, % of control in assay [3] of 101%.
